Consider 39 compounds from PubChem BioAssay (NCI).

Values joined by “and” are separate entries in the source; they are usually repeats but may differ in a detail not shown here. Identical values can stand only once. The panel holds about 83,000 compounds, 20% with a hit somewhere; the sample as a whole holds those more often.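 In brief: 96-well plates, 48 h treatment, single concentration, percent growth endpoint.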 Unmarked numbers belong to inactive results.

For the first test, the system named is UO-31 renal. Description: NCI-60 one-dose screen, 48 h (100 = growth as untreated, 0 = no growth, -100 = all killed). Particulars: 10 µM. The method, then: Growth inhibition of the UO-31 human tumor cell line is measured as a screen for anti-cancer activity. Cells are grown in 96 well plates and exposed to the test compound for 48 hours. Compounds are tested at a single concentration, which is 10^-5 M for most compounds. The reported endpoint is percent growth (GI% or GIPRCNT), where numbers from 0 - 100% represent growth inhibition, and numbers from -100% - 0 represent cell death. For example, a value of 40 represents 60% growth inhibition. A value of 0 means no net growth occurred over the course of the experiment. A value of -40 indicates 40% of cells at the beginning of the experiment died by the end of the experiment. A value of -100 means all cells are dead at the end of the experiment.
NCI-60 Human Tumor Cell Lines Screen was performed using the standard one-dose NCI protocol, which is described in more detail at https://dtp.cancer.gov/discovery_development/nci-60/default.htm.
Compounds with GIPRCNT values below 10 were considered active. Activity score was based on GIPRCNT using the following formula: […]
Score is 0 for GIPRCNT values of 100 or above, 50 for GIPRCNT values of 0, and 100 for GIPRCNT values of -100.
Turning to `O=c1ccn2c(n1)OC1CC2OC1COC(c1ccccc1)(c1ccccc1)c1ccccc1` (stereo not given), the growth is 97%.

Still in this test, the particulars now being: 10 µM unless noted.
In the case of `COc1ccc(CCN=Cc2ccc(Cl)cc2)cc1OC`, the growth was 83.7%.
The same measure, in the same setting: the figure for `O=c1[nH]c(=S)[nH]n1C(=S)n1[nH]c(=S)[nH]c1=O` is 80.5%; for `N#Cc1c(N)nc2c(c(-c3ccc(Cl)cc3)nn2-c2ccccc2)c1C#N` it is 96.6% [100 µM].
On the same count and under the same terms, then `Nc1ccccc1SC1CC(=O)N(c2ccc(I)cc2)C1=O` (stereo not given), with 86.8%.
The same measure, in the same setting: the figure for `C#CCOC(=O)C(N)CS` (stereo not given) is 82.5%; for `O=C1Cc2ccccc2C(=O)N1` it is 75.5%; for `CCc1ccccc1-n1[nH]c(C)c(C=N)c1=O` it is 90%.
In the case of `CC(=O)Oc1cc(C(C)C)c(OCCN(C)C)cc1C`, the growth was 94.2% and 97.3%.
As for `CCN(CC)C(=S)SCCO`, the growth was 93.8%.
The same measure, in the same setting: then `O=P(O)(O)OC1C(OP(=O)(O)O)C(OP(=O)(O)O)C(OP(=O)(O)O)C(OP(=O)(O)O)C1OP(=O)(O)O.[Cu+2]` (stereo not given), with 98.2%; and `O=[N+]([O-])c1cccc(N=Cc2ccccc2)c1`, with 90.8%; and `CCOC(=O)c1ccc(C(=N)N)cc1`, with 91.8%.
Take `O=c1[nH]nnc2cc(Cl)ccc12`: the growth is 70.5% and 76.3%.
Same read-out and setting: the figure for `CCOCCC(=O)O` is 102%; for `COc1ccc(CCl)c(C)c1OC` it is 89.7%.
As for `CCCC(=O)OCC(COC(=O)CCC)OC(=O)CCC`, the growth is 87.3%.
For the compound `O=c1[nH]c(=O)c2[nH]c(=O)[nH]c2[nH]1`, the growth is 85.7%.
Turning to `OCCS`, the growth was 98%.
On the same count and under the same terms, the figure for `O=C(O)/C=C/C=C/c1ccccc1` is 93.1% and 88.4%.
Same read-out and setting: then `COC(=O)C(Cc1cn(C(C)=O)c2ccccc12)P(=O)(OC)OC` (stereo not given), with 74.8%; and `OC(CC(c1ccccc1)c1cccc2ccccc12)(c1ccccc1)c1ccccc1` (stereo not given), with 70.2% and 57.4%; and `Cc1cc(-c2ccc(N=Nc3c(C)nn(-c4ccc(S(=O)(=O)O)cc4)c3O)c(C)c2)ccc1N=Nc1ccc(O)c(C(=O)O)c1`, with 69.1%.
Same read-out and setting: then `Nc1ccccc1SC(CC(=O)c1ccccc1)c1cccc([N+](=O)[O-])c1` (stereo not given), with 71.6% and 61.5%; and `CC(=O)Nc1ccc2oc(=O)ccc2c1`, with 91.3%.
As to `CCCCOC1NC(=O)NC(=O)C1(F)C(=O)OCC` (stereo not given), the growth is 55.2% and 51.3%.
As for `O=C(O)c1cc(=O)[nH]c(=O)[nH]1`, the growth is 78.8% and 42.2%.
With `O=C(c1ccncc1)c1c(Cc2ccccc2)ccc2ccccc12`, the growth was 64.5%.
On the same count and under the same terms, the figure for `OC1CCCN(Cc2ccccc2)C1` (stereo not given) is 88.5%; for `COc1ccc(-n2[nH]c3c(cnc4ccccc43)c2=O)cc1` it is 70.7%; for `COc1cc2c(cc1O)C(=O)CCCC2` it is 90.4%.
Still for that read-out and setting: then `CCC(=O)Oc1ccc(OCc2ccccc2)cc1`, with 45.6% and 30.4%; and `O=C(c1ccccc1)C1(Br)CCCCC1`, with 82.2%.
For the compound `CSc1nc(N)c(N)c(N)n1`, the growth is 93%.
Still for that read-out and setting: then `NCCCCCC(=O)O`, with 89.3% [middle of 4 runs]; and `COC(=O)c1nc(N)nc(C(=O)OC)c1C(=O)c1ccc(F)cc1`, with 92.4%.
The same measure, in the same setting: the figure for `CCOC(=O)c1ccncc1` is 90.2%; for `CCOC(=O)CN1CCC(C(=O)OCC)CC1` it is 94.9%.
On to `O=C(NC(CSSCC(NC(=O)OCc1ccccc1)C(=O)O)C(=O)O)OCc1ccccc1` (stereo not given), for which the growth is 67.6% and 98%.

Staying with this test, now noted: 100 µM.
With `O=c1ccn2c(n1)OC1CC2OC1COC(c1ccccc1)(c1ccccc1)c1ccccc1` (stereo not given), the growth was 89.9%.
